Laboratory results published in PubChem BioAssay (NCI).
About 83,000 compounds went through this panel and 20% of them were active in at least one assay; those are over-represented in the sample as a whole.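 How to read the values: 0–100, growth inhibition (40 = 60% inhibited); 0, no net growth; -100 to 0, cell death (-40 = 40% of starting cells died; -100 = all dead).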 A number with no mark means an inactive call. Active and inactive are the calls of the source. Rule for the calls: active = growth percent below 10; inactive = the rest.

Test system: 786-0 renal
Assay: NCI-60 one-dose screen, 48 h (100 = growth as untreated, 0 = no growth, -100 = all killed)
Details: 10 µM unless noted

SMILES | growth
CCOC(=O)c1cc(C(=O)c2cc(OC)cc(OC)c2)n2ncccc12 | 34.2%
CO[C@H]1/C=C/O[C@@]2(C)Oc3c(C)c(O)c4c(O)c(c5c(nc6cc(C)ccn65)c4c3C2=O)NC(=O)/C(C)=C\C=C\[C@H](C)[C@H](O)[C@@H](C)C(O)[C@@H](C)[C@H](OC(C)=O)[C@@H]1C (stereo not given in full) | 95.3%
CN1CCN(Cn2nc(-c3cc(Cl)cc(Cl)c3Cl)oc2=S)CC1 | 94.5%
COC1=C(OC)C(=O)C(CCCCCCCCCCO)=C(C)C1=O | 83.3%
COCCn1cc(-c2nc(-c3cc4cccnc4n3C)cs2)c2cc(OC)ccc21 | 66.8%
O=C(/C=C/c1ccc(Cl)cc1)c1ccc(-n2cc(CN3CCN(c4cc5c(cc4F)c(=O)c(C(=O)O)cn5C4CC4)CC3)nn2)cc1 | 78.1%
Cc1ccc(S(=O)(=O)c2nc(-c3ccccc3)oc2S(C)=O)cc1 (stereo not given) | -64.5% (active)
CNC(=O)c1cc(Oc2ccc3nc(NC(=O)Nc4ccc(F)cc4F)sc3c2)ccn1 | 64%
CCCCN(CCC#N)C(N)=O | 92%
COc1cccc(/C=C2\CCc3ccccc3C2=O)c1 | 81.4%
C#Cc1c(I)n(C2OC(CO[Si](C)(C)C(C)(C)C)C3OC(C)(C)OC32)c(=O)[nH]c1=O (stereo not given) | 93.9%
COc1cc(/C=C2\C(=O)N(CCOc3cc(O)c4c(=O)cc(-c5ccccc5)oc4c3)c3ccccc32)cc(OC)c1O | 75.6%
O=C1c2ccccc2-c2c1c1ccncc1c(=O)n2CCCn1ccnc1 | 55.4%
COc1cc(OCc2cccc(-c3ccccc3)c2C)cc(OC)c1CN1CCCCC1C(=O)NCCOCCOCCN (stereo not given) | 90.8%
COc1ccc(-c2cn(Cc3ccc4c(Br)cc(Br)c(O)c4n3)nn2)cc1 | 104%
O=c1c(Cc2ccc(F)cc2)cc(-c2ccccc2)nn1C/C(=N/O)c1ccccc1 | 69.2%
C1=C2CCCC3=Cc4ccccc4OC23Oc2ccccc21 | 26.4%
N/C(=N\c1nc2ccccc2s1)NC(=O)Nc1ccccc1 | 52.3%
C=C(C)[C@@H]1CC[C@]2(COCCCNCCCN)CC[C@]3(C)[C@H](CC[C@@H]4[C@@]5(C)CC[C@H](OCCCN)C(C)(C)[C@@H]5CC[C@]43C)[C@@H]12 | -83.6% (active)
N#CC1=C(N)Oc2c(ccc3ccccc23)C1c1cc2ccccc2n2nnnc12 (stereo not given) | 13.4%

SMILES | growth
CC(C)(C#N)c1cc(C(=O)Nc2cc(Nc3ncccc3-c3ncnc4nc[nH]c34)ccc2F)cc(C(F)(F)F)c1 | 64%
CN1CCN(CC(=O)N(C)c2ccc(N=C(c3ccccc3)c3c(O)[nH]c4ccc([N+](=O)[O-])cc34)cc2)CC1 | 44.3%
Cc1c(Cl)cccc1NC(=O)c1sc2nc3c(cc2c1N)CCCC3 | 29.8%
COC(=O)c1c(C)nc(C)c2c1C(=O)C(Br)=C(NCCN1CCOCC1)C2=O | 101%
COc1ccccc1NC(=O)n1c(=O)cc(C)c2ccc(O)cc21 | 115%
C#CCOC(=O)C(N)CSSCC(N)C(=O)O (stereo not given) | 100%
CN(C)CCOc1nc2c3cc([N+](=O)[O-])ccc3nn2c2ccccc12 | 22.7%
CC(=O)Oc1ccccc1C(=O)N(Cc1ccc2c(Cl)cc(Cl)c(O)c2n1)c1ccccc1 | 59.1%
C=CCOC(=O)C1=C(C)N(CC)C(=O)N(CC)C1c1c(Cl)n(C)c2ccccc12 (stereo not given) | 91.9%
CNC(=O)c1cc(Oc2ccc3nc(NC(=O)c4cc(C(F)(F)F)cc(C(F)(F)F)c4)sc3c2)ccn1 | 9.65% (active)
COc1cc(C2=Nc3c(N)nc(N)nc3NC(c3cccc(Nc4ccnc5cc(C(F)(F)F)ccc45)c3)C2)cc(OC)c1OC (stereo not given) | 61%
c1ccc2[nH]c(-c3ccc(-c4nccc5c4[nH]c4ccccc45)cc3)nc2c1 | 2.97% (active)
COc1ccc(/C=C2/CCc3cc4ccc(OC)cc4[o+]c32)c(O)c1 | -6.35% (active)
Cc1c(-c2cnc3ccc(Cl)cc3c2C(=O)O)nnn1-c1ccc(Cl)cc1 | 62.7%
COc1ccc(NC(=O)c2ccc(NC3=C(c4ccc(Cl)cc4)C(=O)NC3=O)cc2)cc1 | 89.1%
O=C1CC2C=CCN2C=C1NC(=O)c1ccccc1 (stereo not given) | 98.5%
COc1cccc(CNc2nnc(C)c(C)n2)c1O | 104%
COc1cc2c(c(OC)c1OC)CCC(c1cccc(C(=O)Nc3ccc([N+](=O)[O-])cc3)c1)O2 (stereo not given) | 70.1%
CO[C@]12C=C/C(=C(/C(=O)OCc3cccnc3)C(=O)CCCCCCCC[C@]3(OC)C=C/C(=C(/C(=O)OCc4cccnc4)C(=O)CCCCCCCC1)O3)O2 | -64.1% (active)
O=c1cc(-c2nccc3c2[nH]c2ccccc23)c2cc(Cl)ccc2o1 | 27.9%
